The values below come from PubChem BioAssay (NCI).

The panel holds about 83,000 compounds, 20% with a hit somewhere; the sample as a whole holds those more often.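 96-well plates, one dose, 48 hours. Percent growth reported; active if below 10.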 Unmarked numbers belong to inactive results. The source made the active and inactive calls.

Among the test systems are NCI-H23 lung; NCI-H226 lung; NCI-H322M lung; HOP-62 NSCLC; HOP-92 NSCLC; NCI-H522 lung; A549/ATCC NSCLC; 786-0 renal; COLO 205 colon; DU-145 prostate; K-562 leukemia; MALME-3M melanoma; MDA-MB-231 breast; RXF 393 renal; SF-268 CNS; SF-295 CNS; SF-539 CNS; UACC-257 melanoma; M14 melanoma; NCI-H460 lung.
Holding throughout (assay): NCI-60 one-dose screen, 48 h (100 = growth as untreated, 0 = no growth, -100 = all killed)
Common to all, as to conditions: 10 µM unless noted

Turning to `COc1cc(/C=C2\C(=O)N(CCCOc3cc(O)c4c(=O)cc(-c5ccccc5)oc4c3)c3ccccc32)cc(OC)c1O`, the growth is 87.9% in the test on NCI-H23 lung; 94.5% in the test with NCI-H226 lung; 89.9% with NCI-H322M lung; 71.7% in the test with HOP-62 NSCLC; 72.1% in the test on HOP-92 NSCLC; 36.4% in the test with NCI-H522 lung. Further, the growth in the test on A549/ATCC NSCLC is 74.5%; with 786-0 renal, 92.8%; with COLO 205 colon it was 82.6%; in the test with DU-145 prostate, 86.2%; with K-562 leukemia, 21.2%; with MALME-3M melanoma, 78.5%. Further, the growth is 97.5% in the test on MDA-MB-231 breast; 91.6% in the test with RXF 393 renal; 78.5% in the test on SF-268 CNS; 101% in the test with SF-295 CNS; 80.7% with SF-539 CNS; 90.9% in the test on UACC-257 melanoma. Further, in the test with M14 melanoma, the growth is 57.1%.
For the compound `Cc1[nH]c(C(=O)Nc2ccccc2OC2CCN(CCN3CCOCC3)CC2)c(Cl)c1Cl`, the growth in the test on NCI-H23 lung was 97.6%; in the test on NCI-H226 lung it was 79.6%; with NCI-H322M lung it was 99.9%; in the test with HOP-62 NSCLC, 89.9%; in the test with HOP-92 NSCLC, 70.9%; with NCI-H522 lung, 47.6%. The growth was 99% in the test with A549/ATCC NSCLC; 57.5% in the test on 786-0 renal; 102% in the test on COLO 205 colon; 105% with DU-145 prostate; 57.5% in the test on K-562 leukemia; 106% in the test on MALME-3M melanoma. Besides, the growth with MDA-MB-231 breast is 75.9%; in the test on RXF 393 renal, 83.6%; with SF-268 CNS it was 81.5%; in the test with SF-295 CNS it was 97.7%; with SF-539 CNS, 89.6%; in the test with UACC-257 melanoma, 115%. The growth with M14 melanoma is 106%.
On to `O=C(NNc1nc2cc(F)ccc2n2c(CN3CCOCC3)ccc12)c1ccccc1`, for which the growth was 19.7% with NCI-H23 lung; 17.4% in the test with NCI-H226 lung; 25.1% with NCI-H322M lung; 14.6% with HOP-62 NSCLC; 27.8% in the test on HOP-92 NSCLC; 9.17% (active) with NCI-H522 lung. The growth with A549/ATCC NSCLC was 2.97% (active); in the test on 786-0 renal, 6.29% (active); in the test with COLO 205 colon, 1.54% (active); in the test on DU-145 prostate, 23.6%; in the test with K-562 leukemia, 5.32% (active); in the test on MALME-3M melanoma, 8.12% (active). For the same compound, the growth with MDA-MB-231 breast was 17.3%; with RXF 393 renal, -0.227% (active); with SF-268 CNS, 14.8%; with SF-295 CNS it was 0.468% (active); in the test with SF-539 CNS, 4.33% (active); in the test with UACC-257 melanoma, -6.53% (active). The growth with M14 melanoma was -15.6% (active).
As for `CS(=O)(=O)Nc1cc(-c2ccc3ncnc(Nc4ccc5c(cnn5Cc5ccncc5)c4)c3c2)cnc1Cl`, the growth in the test on NCI-H23 lung was 62.2%; in the test on NCI-H226 lung, 92%; in the test on NCI-H322M lung, 76%; with HOP-62 NSCLC it was 43.9%; in the test with HOP-92 NSCLC it was -7.79% (active); with NCI-H522 lung, 46.4%. In addition, the growth in the test with A549/ATCC NSCLC was 86%; in the test with 786-0 renal, 66.3%; in the test with COLO 205 colon, 89.2%; in the test on DU-145 prostate, 78.9%; in the test with K-562 leukemia, 53.5%; with MALME-3M melanoma, 20.8%. Also, the growth with MDA-MB-231 breast is 43.4%; in the test with RXF 393 renal it was 21.1%; in the test on SF-268 CNS, 45%; with SF-295 CNS, 84.5%; in the test with SF-539 CNS it was 50.3%; in the test on UACC-257 melanoma, 59.4%. Besides, the growth in the test with M14 melanoma is 56.2%.
Take `Cc1cccc(N2C(=O)/C(=C/C(Cl)=C/c3ccc([N+](=O)[O-])cc3)SC2=S)c1C`: the growth in the test on NCI-H23 lung is 10.4%; with NCI-H322M lung it was 82.2%; in the test with HOP-62 NSCLC it was 17.2%; in the test on NCI-H460 lung, 21%; in the test with HOP-92 NSCLC, -28.1% (active); with NCI-H522 lung, -29.3% (active). Besides, the growth was 22.6% in the test with A549/ATCC NSCLC; 1.63% (active) in the test on 786-0 renal; -31.9% (active) in the test on COLO 205 colon; 27.3% with DU-145 prostate; 3.9% (active) in the test on K-562 leukemia; -8.54% (active) in the test with MALME-3M melanoma. In addition, the growth in the test with MDA-MB-231 breast was -6.22% (active); with RXF 393 renal, -33.6% (active); in the test on SF-268 CNS, 40.5%; in the test on SF-295 CNS it was 22.3%; in the test on SF-539 CNS it was -3.16% (active); in the test with UACC-257 melanoma, 14.3%. Besides, the growth in the test on M14 melanoma was 22.5%.
As for `O=C(/C=C/c1ccco1)Nc1ncc(Cc2cc(Cl)ccc2Cl)s1`, the growth was 33.4% with NCI-H23 lung; 43.7% with NCI-H322M lung; 17.8% in the test on HOP-62 NSCLC; 3.88% (active) in the test on NCI-H460 lung; 72.4% in the test with HOP-92 NSCLC; -4.32% (active) with NCI-H522 lung. In addition, the growth in the test with A549/ATCC NSCLC was 19.8%; with 786-0 renal, 31.4%; in the test with COLO 205 colon, -14.2% (active); with DU-145 prostate it was 13.9%; with K-562 leukemia, 7.9% (active); in the test with MALME-3M melanoma, 49%. The growth with MDA-MB-231 breast is 47.4%; in the test on RXF 393 renal, -2.79% (active); in the test with SF-268 CNS, 44%; with SF-295 CNS, 9.56% (active); with SF-539 CNS, -18.8% (active); in the test with UACC-257 melanoma, 38.8%. For the same compound, the growth with M14 melanoma was 6.81% (active).
For `O=C(O)c1cn(C2CC2)c2cc(N3CCN(C(=O)N4CCOCC4)CC3)c(F)cc2c1=O`, the growth was 99.5% in the test with NCI-H23 lung; 104% in the test on NCI-H322M lung; 106% in the test on HOP-62 NSCLC; 115% in the test on NCI-H460 lung; 95.5% with HOP-92 NSCLC; 89.9% with NCI-H522 lung. Besides, the growth with A549/ATCC NSCLC was 108%; in the test with 786-0 renal, 99.8%; in the test on COLO 205 colon, 110%; in the test on DU-145 prostate, 115%; with K-562 leukemia it was 114%; in the test with MALME-3M melanoma it was 88.6%. Besides, the growth in the test on MDA-MB-231 breast was 104%; with RXF 393 renal, 94.6%; in the test with SF-268 CNS, 97.9%; with SF-295 CNS, 106%; in the test on SF-539 CNS it was 102%; with UACC-257 melanoma it was 98%. For the same compound, the growth in the test with M14 melanoma was 102%.
